Reference: PubChem BioAssay (EPA / NIEHS)
Where “and” joins values, the source holds several entries; their conditions need not be identical. Equal values may be shown once. Results filed as inconclusive are left out. Some compounds were tested as several samples or in several runs, with calls that do not always agree. Calls of active or inactive are those of the source. How the source made its calls, unless noted: active means hit-call score of the fitted dose curve at least 0.9, where 1 is the maximum; inactive means score below 0.9.

Legend:
[1] = target: human RAR-related Orphan Receptor gamma (RORg), RORC (gene 6097) (UniProt P51449); assay: ATG_RORg_TRANS: Attagene TRANS-FACTORIAL HepG2 Assay for human RAR-related Orphan Receptor gamma (RORg) (AID 2283011; active means hit-call score of the fitted dose curve at least 0.9, where 1 is the maximum)
Chain of human RAR-related Orphan Receptor gamma (RORg), RORC (gene 6097) (P51449 whole entry, looked up, the tested form may be a part): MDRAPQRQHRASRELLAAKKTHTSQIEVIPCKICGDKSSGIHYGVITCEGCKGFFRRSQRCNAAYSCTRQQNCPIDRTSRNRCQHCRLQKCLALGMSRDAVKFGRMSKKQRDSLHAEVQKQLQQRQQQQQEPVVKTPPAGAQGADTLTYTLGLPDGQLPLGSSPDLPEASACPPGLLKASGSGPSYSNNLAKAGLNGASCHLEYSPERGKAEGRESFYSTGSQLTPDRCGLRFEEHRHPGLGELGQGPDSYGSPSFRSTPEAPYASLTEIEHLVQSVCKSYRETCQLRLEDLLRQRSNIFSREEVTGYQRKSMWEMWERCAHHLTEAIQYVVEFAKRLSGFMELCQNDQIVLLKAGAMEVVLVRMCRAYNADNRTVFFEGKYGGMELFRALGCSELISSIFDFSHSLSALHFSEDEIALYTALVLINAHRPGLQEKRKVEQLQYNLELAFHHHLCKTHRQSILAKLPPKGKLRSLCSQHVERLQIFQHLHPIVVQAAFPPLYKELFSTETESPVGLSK
Summary of the method: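 HepG2 cells transiently transfected with GAL4-UAS reporter units and chimeric RORg-Gal4 construct; after 24 h chemical exposure, reporter mRNA measured by RT-PCR with fluorescent capillary electrophoresis, gain of signal fitted against DMSO.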

[2] = target: Retinoic acid receptor RXR-alpha (Homo sapiens) (UniProt P19793); assay: ATG_RXRa_TRANS: Attagene TRANS-FACTORIAL HepG2 Assay for human Retinoid X Receptor alpha (RXRa) (AID 2283012; active means hit-call score of the fitted dose curve at least 0.9, where 1 is the maximum)
Chain of Retinoic acid receptor RXR-alpha (Homo sapiens) (P19793 whole entry, looked up, the tested form may be a part): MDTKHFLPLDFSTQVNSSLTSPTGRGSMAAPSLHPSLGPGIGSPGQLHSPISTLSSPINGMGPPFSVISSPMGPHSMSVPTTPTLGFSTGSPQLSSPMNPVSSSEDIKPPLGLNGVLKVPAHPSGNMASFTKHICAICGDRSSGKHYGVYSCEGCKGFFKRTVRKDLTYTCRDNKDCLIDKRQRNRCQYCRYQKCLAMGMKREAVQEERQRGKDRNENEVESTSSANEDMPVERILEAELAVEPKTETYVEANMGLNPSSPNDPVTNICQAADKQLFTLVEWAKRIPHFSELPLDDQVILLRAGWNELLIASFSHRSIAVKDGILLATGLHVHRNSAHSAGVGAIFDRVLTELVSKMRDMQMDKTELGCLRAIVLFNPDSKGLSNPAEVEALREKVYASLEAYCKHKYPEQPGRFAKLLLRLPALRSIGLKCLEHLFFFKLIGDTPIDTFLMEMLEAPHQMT
Summary of the method: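 TRANS format reporting activity of exogenous RXRa-Gal4 chimera in transiently transfected HepG2, 24 h exposure. Reporter transcripts quantified by RT-PCR with capillary electrophoresis, with gain of signal scored relative to DMSO.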

[3] = target: human Vitamin D Receptor (VDR), VDR (gene 7421) (UniProt P11473); assay: ATG_VDR_TRANS: Attagene TRANS-FACTORIAL HepG2 Assay for human Vitamin D Receptor (VDR) (AID 2283022; active means hit-call score of the fitted dose curve at least 0.9, where 1 is the maximum)
Chain of human Vitamin D Receptor (VDR), VDR (gene 7421) (P11473 whole entry, looked up, the tested form may be a part): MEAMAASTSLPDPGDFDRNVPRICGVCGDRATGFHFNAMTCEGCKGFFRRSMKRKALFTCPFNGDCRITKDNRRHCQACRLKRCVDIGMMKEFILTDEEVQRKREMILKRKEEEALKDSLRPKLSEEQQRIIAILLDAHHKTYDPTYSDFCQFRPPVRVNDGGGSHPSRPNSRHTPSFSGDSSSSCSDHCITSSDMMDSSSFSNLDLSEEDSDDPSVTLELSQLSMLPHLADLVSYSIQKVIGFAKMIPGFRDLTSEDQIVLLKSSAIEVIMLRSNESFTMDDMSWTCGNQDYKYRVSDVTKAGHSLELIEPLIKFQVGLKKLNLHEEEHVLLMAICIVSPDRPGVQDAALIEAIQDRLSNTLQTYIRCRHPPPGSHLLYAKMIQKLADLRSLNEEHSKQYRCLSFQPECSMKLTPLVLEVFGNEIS
Summary of the method: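 HepG2 cells were transiently transfected with GAL4-UAS reporter units and a chimeric VDR-Gal4 construct, then dosed for 24 hours. Reporter mRNA was quantified by RT-PCR, fluorescent labeling, HpaI digestion and capillary electrophoresis; gain of signal analysed vs DMSO.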

[4] = read-out: Monocyte Chemoattractant Protein-1 (MCP1), CCL2 (gene 6347); assay: BSK_3C_MCP1: BioMAP Diversity Plus: 3C Assay for Monocyte Chemoattractant Protein-1 (MCP1) Biomarker Activity (AID 2283017); conditions: primary human endothelial cells (HUVEC); actives raise or lower the signal
Summary of the method: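 Human umbilical vein endothelial cells (3C system) exposed to chemicals for 24 h; MCP-1 quantified by ELISA against the DMSO baseline with bidirectional fitting, and parallel SRB staining used to assess cytotoxicity.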

[5] = BSK_4H_SRB: Viability Assessment in the BioMAP Diversity Plus: 4H Assay (AID 2283027); conditions: primary human endothelial cells (HUVEC);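 further: cells exposed to compound for 24 h before staining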
Summary of the method: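 Cytotoxicity read-out in primary human endothelial cells: after 24 h compound exposure, cells were TCA-fixed (10%), stained with 0.1% SRB and absorbance taken at 560 nm. Values fitted in both directions relative to DMSO.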

[6] = read-out: E-selectin (Homo sapiens) (UniProt P16581); assay: BSK_3C_Eselectin: BioMAP Diversity Plus: 3C Assay for Eselectin Biomarker Activity (AID 2283015); conditions: primary human endothelial cells (HUVEC); actives raise or lower the signal;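 on outcome: cell surface E-selectin protein quantified by ELISA 24 h after dosing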
Summary of the method: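 Primary human umbilical vein endothelial cells (3C system), read 24 h after compound addition; E-selectin measured by ELISA. Bidirectional curve fitting against DMSO baseline; cytotoxicity by parallel SRB total-protein staining.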

[7] = read-out: Interleukin-1 alpha (IL1a), IL1A (gene 3552); assay: BSK_BE3C_IL1a: BioMAP Diversity Plus: BE3C Assay for Interleukin-1 alpha (IL1a) Biomarker Activity (AID 2283016); conditions: primary human bronchial epithelial cells; actives raise or lower the signal
Summary of the method: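 IL-1a measured by ELISA after 24 h treatment of human primary bronchial epithelial cells, with gain or loss of signal fitted versus DMSO. Parallel cultures stained with SRB gauge overt cytotoxicity.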

[8] = read-out: Monocyte Chemoattractant Protein-1 (MCP1), CCL2 (gene 6347); assay: BSK_4H_MCP1: BioMAP Diversity Plus: 4H Assay for Monocyte Chemoattractant Protein-1 (MCP1) Biomarker Activity (AID 2283018); conditions: primary human endothelial cells (HUVEC); actives raise or lower the signal
Summary of the method: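 ELISA of MCP-1 (CCL2) 24 h after chemical dosing of HUVEC in the BioMAP 4H system. Gain or loss versus DMSO fitted; parallel SRB staining (560 nm) tracked overt cytotoxicity.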

[9] = read-out: Human Leukocyte Antigen - DR isotype (HLADR), HLA-DRA (gene 3122); assay: BSK_3C_HLADR: BioMAP Diversity Plus: 3C Assay for Human Leukocyte Antigen - DR isotype (HLADR) Biomarker Activity (AID 2283019); conditions: primary human endothelial cells (HUVEC); actives raise or lower the signal;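 on outcome: ELISA of cell-surface HLA-DR on HUVEC 24 h after dosing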
Summary of the method: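 HUVEC monoculture, HLA-DR measured by ELISA 24 h after chemical dosing. Fitted bidirectionally against DMSO baseline; parallel SRB staining assessed cytotoxicity, with 3C proliferation read by SRB at 48 h.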

[10] = read-out: Interleukin-8 (IL8), CXCL8 (gene 3576); assay: BSK_3C_IL8: BioMAP Diversity Plus: 3C Assay for Interleukin-8 (IL8) Biomarker Activity (AID 2283020); conditions: primary human endothelial cells (HUVEC); actives raise or lower the signal
Summary of the method: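 IL-8 was measured by ELISA in HUVEC cultures 24 h after chemical dosing, with gain or loss of signal fitted relative to DMSO. Parallel SRB total-protein staining tracked overt cytotoxicity.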

[11] = read-out: Monokine induced gamma interferon (MIG), CXCL9 (gene 4283); assay: BSK_3C_MIG: BioMAP Diversity Plus: 3C Assay for Monokine induced gamma interferon (MIG) Biomarker Activity (AID 2283021); conditions: primary human endothelial cells (HUVEC); actives raise or lower the signal;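 on AC50: MIG protein level measured by immunoassay in the treated endothelial cultures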
Summary of the method: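 ELISA measurement of MIG in human umbilical vein endothelial cells 24 h after treatment. Cytotoxicity tracked by SRB staining in parallel cultures; gain or loss of signal fitted relative to DMSO.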

[12] = BSK_3C_SRB: Viability Assessment in the BioMAP Diversity Plus: 3C Assay (AID 2283023); conditions: primary human endothelial cells (HUVEC);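 further: fitted both ways against DMSO so a hit may be signal rise or drop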
Summary of the method: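 Human umbilical vein endothelial cells in the 3C system, treated 24 h. Total protein measured by 0.1% sulforhodamine B staining after 10% TCA fixation, read at 560 nm; bidirectional fit versus DMSO.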

[13] = read-out: Matrix Metallopeptidase 1 (MMP1), MMP1 (gene 4312); assay: BSK_BE3C_MMP1: BioMAP Diversity Plus: BE3C Assay for Matrix Metallopeptidase 1 (MMP1) Biomarker Activity (AID 2283024); conditions: primary human bronchial epithelial cells; actives raise or lower the signal
Summary of the method: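 ELISA measurement of MMP-1 after 24 h compound exposure of primary human bronchial epithelial cells. Changes in either direction fitted relative to DMSO; parallel SRB staining checked overt cytotoxicity.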

[14] = read-out: Pselectin, SELP (gene 6403); assay: BSK_4H_Pselectin: BioMAP Diversity Plus: 4H Assay for Pselectin Biomarker Activity (AID 2283026); conditions: primary human endothelial cells (HUVEC); actives raise or lower the signal
Summary of the method: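 ELISA of surface P-selectin on HUVEC, 24 h after dosing, with parallel SRB staining (0.1% after 10% TCA fixation, 560 nm) for overt cytotoxicity. Activity fitted in both directions relative to DMSO.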

[15] = BSK_BE3C_SRB: Viability Assessment in the BioMAP Diversity Plus: BE3C Assay (AID 2283028); conditions: primary human bronchial epithelial cells;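 on AC50: fitted both ways so AC50 may mark signal gain or loss versus DMSO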
Summary of the method: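 Human bronchial epithelial primary cells in confluent culture, 24 h after chemical dosing; total protein by 0.1% SRB staining after 10% TCA fixation, read at 560 nm. Bidirectional fitting versus DMSO baseline.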

[16] = read-out: Thrombomodulin, THBD (gene 7056); assay: BSK_3C_Thrombomodulin: BioMAP Diversity Plus: 3C Assay for Thrombomodulin Biomarker Activity (AID 2283029); conditions: primary human endothelial cells (HUVEC); actives raise or lower the signal
Summary of the method: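 ELISA measurement of thrombomodulin on HUVEC surface 24 h after chemical dosing; activity fitted in both directions relative to DMSO vehicle.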

[17] = read-out: Urokinase-type plasminogen activator receptor (uPAR), PLAUR (gene 5329); assay: BSK_4H_uPAR: BioMAP Diversity Plus: 4H Assay for Urokinase-type plasminogen activator receptor (uPAR) Biomarker Activity (AID 2283030); conditions: primary human endothelial cells (HUVEC); actives raise or lower the signal
Summary of the method: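 Human umbilical vein endothelial cells in the 4H system, 24 h after chemical dosing. Cell-surface uPAR measured by ELISA, fitted in both directions versus DMSO; cytotoxicity checked by SRB total protein in parallel cultures.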

[18] = target: human Thyroid Receptor alpha (THRa1), THRA (gene 7067) (UniProt P10827); assay: ATG_THRa1_TRANS: Attagene TRANS-FACTORIAL HepG2 Assay for human Thyroid Receptor alpha (THRa1) (AID 2283014; active means hit-call score of the fitted dose curve at least 0.9, where 1 is the maximum)
Chain of human Thyroid Receptor alpha (THRa1), THRA (gene 7067) (P10827 whole entry, looked up, the tested form may be a part): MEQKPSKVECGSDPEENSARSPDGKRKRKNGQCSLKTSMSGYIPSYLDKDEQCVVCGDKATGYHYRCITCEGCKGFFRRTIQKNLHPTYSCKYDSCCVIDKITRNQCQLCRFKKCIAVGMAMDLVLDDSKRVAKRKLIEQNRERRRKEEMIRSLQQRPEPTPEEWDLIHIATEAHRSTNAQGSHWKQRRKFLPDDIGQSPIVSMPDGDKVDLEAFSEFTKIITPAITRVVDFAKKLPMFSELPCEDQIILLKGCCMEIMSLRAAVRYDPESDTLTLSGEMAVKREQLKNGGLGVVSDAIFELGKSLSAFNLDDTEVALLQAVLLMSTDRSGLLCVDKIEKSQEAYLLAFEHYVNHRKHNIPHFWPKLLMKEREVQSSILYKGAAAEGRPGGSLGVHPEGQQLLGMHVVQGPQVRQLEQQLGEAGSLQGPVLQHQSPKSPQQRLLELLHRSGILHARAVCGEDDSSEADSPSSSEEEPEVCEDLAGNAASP
Summary of the method: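 HepG2 cells transiently transfected with chimeric NR-Gal4 and GAL4-UAS reporter units, dosed 24 h. Reporter mRNA quantified by RT-PCR, fluorescent labeling, HpaI digestion and capillary electrophoresis; gain-of-signal fit versus DMSO.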

[19] = BSK_3C_Vis: BioMAP Diversity Plus: 3C Assay for Morphology Visualization (AID 2283025); conditions: primary human endothelial cells (HUVEC);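 further: light microscopy image of cell morphology used as background control; fitted both ways so gain or loss versus DMSO counts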
Summary of the method: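 Light-microscopy visualization of HUVEC cultures at 24 h post-treatment, with DMSO as baseline for bidirectional fitting.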

Chain of E-selectin (Homo sapiens) (P16581 whole entry, looked up): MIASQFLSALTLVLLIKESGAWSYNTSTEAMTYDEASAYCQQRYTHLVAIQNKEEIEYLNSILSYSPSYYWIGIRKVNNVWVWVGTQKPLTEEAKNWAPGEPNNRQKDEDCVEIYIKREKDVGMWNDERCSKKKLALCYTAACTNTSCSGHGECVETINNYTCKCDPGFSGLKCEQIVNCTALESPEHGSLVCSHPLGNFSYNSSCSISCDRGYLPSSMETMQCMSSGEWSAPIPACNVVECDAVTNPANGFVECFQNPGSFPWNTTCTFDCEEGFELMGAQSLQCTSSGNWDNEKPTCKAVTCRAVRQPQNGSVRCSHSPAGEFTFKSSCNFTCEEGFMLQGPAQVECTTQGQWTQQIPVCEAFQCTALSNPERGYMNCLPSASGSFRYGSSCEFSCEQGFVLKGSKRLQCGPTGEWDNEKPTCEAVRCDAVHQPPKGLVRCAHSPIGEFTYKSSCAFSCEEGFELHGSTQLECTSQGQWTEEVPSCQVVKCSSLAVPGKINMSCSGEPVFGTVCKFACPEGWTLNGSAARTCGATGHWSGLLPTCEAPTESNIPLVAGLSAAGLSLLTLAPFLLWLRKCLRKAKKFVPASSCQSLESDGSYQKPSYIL

## COCCOCCOCCO
[1]
  outcome: inactive
[2]
  outcome: inactive
[3]
  outcome: inactive

## CCOCCOCCOCC
[2]
  outcome: inactive

## CCOC(=O)COC(=O)c1cc(Oc2ccc(C(F)(F)F)cc2Cl)ccc1[N+](=O)[O-]
[2]
  outcome: inactive

## CS(=O)(=O)OCCCCOS(C)(=O)=O
[4]
  outcome: inactive

## IC(I)I
[5]
  outcome: inactive

## CCOC(=O)C(C#N)=C(c1ccccc1)c1ccccc1
[4]
  outcome: inactive

## O=C(Nc1ccc2c(O)c(N=Nc3ccc(N=Nc4ccc(S(=O)(=O)O)cc4)cc3)c(S(=O)(=O)O)cc2c1)c1ccccc1
[5]
  outcome: inactive

## O=C1c2ccccc2C(=O)c2c(O)ccc(O)c21
[5]
  outcome: inactive

## CC1(C)CCC[C@]2(C)[C@H]3CCO[C@]3(C)CC[C@@H]12
[2]
  outcome: inactive
[6]
  AC50: 36.9 µM (active) and 34.3 µM (active)
[7]
  AC50: 28.7 µM (active) and 29.6 µM (active)
[8]
  outcome: inactive
[9]
  AC50: 33.8 µM (active) and 34.7 µM (active)
[10]
  AC50: 31.5 µM (active) and 35.4 µM (active)
[11]
  AC50: 34.9 µM (active)
  outcome: inactive
[3]
  outcome: inactive
[12]
  AC50: 34.9 µM (active) and 39.2 µM (active)
[13]
  outcome: inactive
[14]
  AC50: 33.4 µM (active)
  outcome: inactive
[15]
  AC50: 30 µM (active)
  outcome: inactive
[16]
  AC50: 14.6 µM (active) and 17.3 µM (active)
[17]
  AC50: 34.2 µM (active)
  outcome: inactive

## Clc1ccc(C(c2ccccc2Cl)C(Cl)Cl)cc1 (stereo unspecified)
[2]
  outcome: inactive
[18]
  outcome: inactive

## Nc1ccc2cc(S(=O)(=O)O)cc(O)c2c1N=Nc1ccccc1C(F)(F)F
[2]
  AC50: 78 µM (active)
[18]
  outcome: inactive
[3]
  outcome: inactive

## CC(C=O)Cc1ccc(C(C)(C)C)cc1 (stereo unspecified)
[2]
  outcome: inactive
[6]
  AC50: 30.8 µM (active)
[7]
  outcome: inactive
[8]
  AC50: 20 µM (active)
[9]
  AC50: 30.3 µM (active)
[10]
  outcome: inactive
[11]
  outcome: inactive
[3]
  outcome: inactive
[12]
  AC50: 31.2 µM (active)
[13]
  outcome: inactive
[19]
  AC50: 37.8 µM (active)
[14]
  AC50: 31.1 µM (active)
[15]
  outcome: inactive
[16]
  outcome: inactive
[17]
  AC50: 29.7 µM (active)

## CC(C)CCOC(=O)c1ccccc1
[2]
  outcome: inactive
[18]
  outcome: inactive

## c1ccc2cc(Nc3ccc(Nc4ccc5ccccc5c4)cc3)ccc2c1
[2]
  outcome: inactive
[18]
  outcome: inactive
[6]
  outcome: inactive
[7]
  AC50: 147 nM (active)
[8]
  outcome: inactive
[9]
  outcome: inactive
[10]
  outcome: inactive
[11]
  outcome: inactive
[12]
  outcome: inactive
[13]
  outcome: inactive
[19]
  AC50: 8.8 µM (active)
[14]
  outcome: inactive
[5]
  outcome: inactive
[15]
  outcome: inactive
[16]
  outcome: inactive
[17]
  outcome: inactive

## OCc1cccc(Oc2ccccc2)c1
[2]
  outcome: inactive
[18]
  outcome: inactive
[3]
  outcome: inactive

## Cc1ccc(S(N)(=O)=O)cc1
[2]
  outcome: inactive
[18]
  outcome: inactive

## CC1CC(O)CC(C)(C)C1 (stereo unspecified)
[2]
  outcome: inactive
[18]
  outcome: inactive

## C[Si]1(C)O[Si](C)(C)O[Si](C)(C)O1
[2]
  outcome: inactive
[18]
  outcome: inactive
[3]
  outcome: inactive

## CC(O)C1CCCCC1 (stereo unspecified)
[2]
  outcome: inactive
[18]
  outcome: inactive
[3]
  outcome: inactive

## CCCCCCCC(=O)OCC(O)CO (stereo unspecified)
[2]
  outcome: inactive
[18]
  outcome: inactive
